Molecules are shown by their SMILES. Inconclusive results are not listed. Activity calls are given as the source filed them. The call rests on the fitted dose curve; in most records, active means well fitted inhibition curve with a large enough effect; inconclusive means small, poorly fitted or top-dose-only effect, or effect the other way, or another doubt; inactive means no such curve, though single readings can be large or run the other way.
Potency means the concentration at half of the fitted maximal effect.

The nature of this assay: Confirmation Concentration-Response Assay for lipid storage modulators. Further: nearly all actives have a fitted effect of over 80% in size. Particulars: Drosophila S3 cells, lipid droplet BODIPY/CellTracker ratio, 18-24 h; series mostly up to 46.1 µM; activity change, negative = inhibition: at the top concentration. From the text:
NIH Molecular Libraries Probe Production Centers Network [MLPCN] NIH Chemical Genomics Center [NCGC] MLPCN Grant: 1 R03 MH085686-01 Assay Submitter (PI): Beller, Mathias; Max-Planck-Institut fur Biophysikalische Chemie NCGC Assay Overview: Storing lipids as a reservoir for energy or the anabolism of elementary metabolites is a common feature of probably all cells and is conserved from bacteria to humans. The universal cellular lipid storage organelle is the so-called lipid storage droplet (LD). Although ubiquitous, LDs share a simple structure composed of a hydrophobic core that harbors the storage lipids, which is shielded by a droplet-specific phospholipid monolayer to which proteins are attached. The current model of LD biogenesis involves an incorporation of the lipid core into the membrane leaflets of the endoplasmic reticulum (ER) followed by a subsequent budding-like maturation of a LD, which ultimately pinches off. Once released, LD volume can increase by localized lipogenesis or fusion of existing droplets. Storage lipids are re-mobilized enzymatically by lipase activity. Lipase regulation in the adipocyte is heavily studied and involves multiple components including catecholamine signaling, the LD-associated proteins Perilipin and comparative gene identification-58 (CGI-58) and at least two lipases named hormone sensitive lipase (HSL) and adipocyte triglyceride lipase (ATGL). LD regulation outside of the adipocyte is poorly understood and only few components are known. However, there is an urgent need to learn more about ectopic fat depots as mislocalized storage of lipids, for example in the liver or muscle, is an eminent health problem associated with insulin resistance or the metabolic syndrome. We developed a laser-scanning cytometer assay to enable 1,536-well screening and combined the results of the small molecules screen with an RNAi database based on lipid storage. Exo1 identified in the primary screen (AID 1519) and several analogs were measured in the lipid storage assay as 24-point concentration-response curves to confirm potency and SAR.
We dispensed 4 uL of cells at 1.25 x 10^6 cells/mL into LoBase Aurora COC 1,536-well plates (black walled, clear bottom) with a bottle-valve solenoid-based dispenser (Aurora) to obtain 5,000 cells/well. Triacsin C (Sigma-Aldrich T-4540), an inhibitor of long-chain fatty acyl CoA synthetase that blocks synthesis of triglycerides, was used as a positive control for lipid under-storage. A total of 23 nL of compound solution of different concentrations were transferred to the assay plates using a Kalypsys pin tool equipped with a 1,536-pin array containing 10-nL slotted pins (FP1S10, 0.457-mm diameter, 50.8 mm long; V&P Scientific). One microliter of oleic acid (400 uM) was added, and the plate was lidded with stainless steel rubber gasket lined lids containing pinholes. After 18-24 h incubation at 24 degree Celsius and 95% humidity, 4 uL of the dyes BODIPY 493/503 (Molecular Probes) and the Cell Tracker Red CMTPX dye (Molecular Probes) were added to the wells to stain lipid droplets and enumerate cell number, respectively. Fluorescence was detected by excitation of the fluorophores with a 488-nm laser on an Acumen Explorer (TTP Lab Tech). The total intensity in channel 1 (500-530 nm) reflected lipid droplet accumulation. Cells were detected using channel 3 (575- 640 nm) with 5-um width and 100-um depth filters. The ratio of the total intensity in PMT channel 1 over total intensity of channel 3 was also calculated. Percent activity was computed relative to an internal control (100% inhibited lipid droplet deposition due to the presence of 20 uM Triacsin C), which was added to 32 wells/plate.
`COc1ccc(CCNC(=O)COc2ccc(S(=O)(=O)NC3CCCCC3)cc2Cl)cc1OC`: the Potency was 3.97 µM (active).

Consider `COc1cc(NC(=O)COc2ccccc2[N+](=O)[O-])ccc1NC(=O)c1cccs1`, for which the Potency was 17.7 µM (active).

Regarding `Cc1ccccc1-n1ncc(C(C)NC(=O)c2ccco2)c1C` (stereo not given), the Potency was 0.396 µM (active).

As for `COc1ccc(CCNC(=O)CSc2nnc(-c3ccccc3)c3ccccc23)cc1OC`, the Potency was 4.45 µM (active).

Consider `CCN1CCN(Cc2ccc(NC(=O)c3ccc(C)c(NC(=O)c4c[nH]c5cc(C(F)(F)F)ccc5c4=O)c3)cc2C(F)(F)F)CC1`, for which the Potency is 8.88 µM (active).

For the compound `CCN(CC)S(=O)(=O)c1cccc(NC(=O)CNc2cccc(S(=O)(=O)N3CCCC3)c2)c1`, the Potency is 1.99 µM (active).

Turning to `COc1ccc(NC(=O)NC2(C(=O)N3CCN(C)CC3)CCCCC2)cc1`, the “activity change, negative = inhibition” value is 22.7% (inactive).

Take `COc1ccc(CCNC(=O)CCCCCNc2nc(=S)[nH]c3ccccc23)cc1OC`: the Potency was 2.5 µM (active).

On to `CCc1ccc(CN(C)C(=O)c2ccc3c(=O)n4c(nc3c2)CCC4)cc1`, for which the “activity change, negative = inhibition” value is 5.52% (inactive).

In the case of `CCOC(=O)c1c(C)[nH]c(C(=O)OCC(=O)NCCc2ccc(OCC)c(OCC)c2)c1C`, the Potency was 0.888 µM (active).

On to `CCc1cccc2cc3c(N)c(C(=O)Nc4ccc(S(=O)(=O)N5CCCC5)cc4)sc3nc12`, for which the Potency was 9.96 µM (active).

For the compound `CCOC(=O)C1CCN(C(=O)C2(NC(=O)Nc3ccccc3C)CCCCC2)CC1`, the Potency is 2.5 µM (active).

Regarding `N#Cc1ccsc1NC(=O)CN1CCN(S(=O)(=O)c2cc(Cl)ccc2Cl)CC1`, the Potency was 2.5 µM (active).

Consider `O=C(NC1CCCc2c1cnn2-c1cc(F)cc(F)c1)c1cc[n+]([O-])cc1` (stereo not given), for which the “activity change, negative = inhibition” value was 22.7% (inactive).

For `Cc1cc(C)c(Cc2c(C)nc3c(C(=O)NCc4ccco4)cnn3c2C)c(C)c1`, the Potency was 7.05 µM (active).

`CCN(CC)C(=O)c1sc2nc(-c3cccs3)cc(-c3cccs3)c2c1N`: the Potency was 7.91 µM (active).

Turning to `COc1ccc2oc(C(=O)OCC(=O)NCCc3ccc(S(N)(=O)=O)cc3)c(C)c2c1`, the Potency is 4.99 µM (active).

For the compound `COc1ccc(CCn2ccc(O)c(Cc3ccc(Cl)cc3)c2=O)cc1OC`, the Potency is 0.315 µM (active).

`COc1ccc(CCNC(=O)C(Sc2ccccn2)c2ccccc2)cc1OC` (stereo not given): the “activity change, negative = inhibition” value was 26.7% (inactive).

For `Cc1cc(Nc2ccccc2)nc(NCc2ccccc2)n1`, the Potency was 11.2 µM (active).

On to `CCOC(=O)C1CCN(C(=O)C2(NC(=O)Nc3cccc(F)c3)CCCCC2)CC1`, for which the Potency was 3.97 µM (active).

For the compound `COc1ccc(/C=C\C(=O)NCc2ccc3[nH]c(C)cc3c2)cc1OC`, the Potency was 4.45 µM (active).

Consider `Cc1cc(C(=O)NC2CCCc3c2cnn3-c2ccccc2F)nc(C)n1` (stereo not given), for which the Potency is 1.41 µM (active).

For `Cc1cccc(NC(=O)CNC(=O)C23CC4CC(CC(Cl)(C4)C2)C3)n1`, the Potency was 3.15 µM (active).

Consider `CC(C)N1CCc2c(sc(NC(=O)c3ccc(S(=O)(=O)N4CCCCC4C)cc3)c2C(N)=O)C1` (stereo not given), for which the “activity change, negative = inhibition” value was -14.3% (inactive).

With `O=C(O[C@H]1[C@H](Cc2ccccc2)NS(=O)(=O)[C@H]2C[C@@H]3C=C[C@]12O3)c1ccc([N+](=O)[O-])cc1`, the Potency is 28.1 µM (active).

Regarding `CCOc1ccc(CCNC(=O)c2cc3sccc3n2C)cc1OCC`, the Potency is 0.705 µM (active).

Take `CCCCNc1cc(C)nc(NCc2ccccc2)n1`: the Potency was 7.91 µM (active).

Regarding `CCCCCCCCCCCCCCCC[n+]1cccc2ccccc21`, the Potency is 1.22 µM (active).

With `CCOc1ccc(CCNC(=O)COC(=O)c2c(C)nn(-c3ccccc3)c2C)cc1OCC`, the Potency is 1.58 µM (active).

For `COc1ccc(OC)c(CCNC(=O)Cn2sc3nc(C)cc(C)c3c2=O)c1`, the Potency is 4.99 µM (active).

Consider `CCCc1ccc(-c2csc(NC(=O)Cc3cccs3)n2)cc1`, for which the Potency was 1.58 µM (active).

As for `COc1ccc(C)cc1NC(=O)C1CCN(S(=O)(=O)c2cccc3cccnc23)CC1`, the Potency was 15.8 µM (active).

Take `COc1ccc(CCNC(=O)COc2cc(O)c3c(c2)OC(C)(C)CC3=O)cc1OC`: the “activity change, negative = inhibition” value is 2% (inactive).

As for `Cc1cc(C(=O)O[C@H]2[C@H](Cc3ccccc3)NS(=O)(=O)[C@H]3C[C@@H]4C=C[C@]23O4)ccc1[N+](=O)[O-]`, the “activity change, negative = inhibition” value was -10.7% (inactive).

Take `COc1ccc(CCNC(=O)c2ccccc2-c2ccccc2C(=O)O)cc1OC`: the “activity change, negative = inhibition” value was 17.3% (inactive).

`COc1cccc2cc(-c3nnc(SCC(=O)Nc4nc(C)cs4)n3C)oc12`: the Potency is 1.99 µM (active).

As to `COc1ccc(N=Nc2nc(-c3ccccc3)c(-c3ccccc3)[nH]2)cc1`, the Potency was 2.5 µM (active).

As to `CC(Oc1ccc2oc3ccccc3c2c1)C(=O)NC12CC3CC(CC(C3)C1)C2` (stereo not given), the Potency is 0.705 µM (active).

`O=C(Nc1ccc(S(=O)(=O)N2CCCCC2)cc1)c1ccc(CN2CCc3ccccc3C2)cc1`: the Potency was 7.91 µM (active).

The values above are taken from PubChem BioAssay AID1569 (National Center for Advancing Translational Sciences (NCATS), 2009).
